# Compound activity: PubChem, several laboratories
# 14-3-3 Bad PPI = disrupts binding of bovine 14-3-3 zeta to phospho-Bad peptide | inhibition, % at 21.7 µM | 220,000 tested, 0.71% active | TR-FRET 14-3-3zeta/Dy647-pBad peptide displacement, 1 h;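 active means inhibition above about 70%, limit read from the data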;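 further: 0% = full 14-3-3 plus peptide FRET controls and 100% = background without 14-3-3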
# dFosB act = mouse delta FosB homodimer activation. AID 493131. purified delta FosB, TAMRA-CDK5 oligo fluorescence polarization; percent of positive-control signal above neutral wells. 340,000 tested, 0.99% active. activation, % at 25 µM;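 active means mean activation above about 17%, with every replicate also reaching it, limit read from the data, passing the limit was not always enough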
# p47phox inh = inhibitors of human p47phox binding; P14598; p47phox/p22phox peptide binding, fluorescence polarization, 2 h; inhibition, % at 24.7 µM; 220,000 tested, 0.53% active; AID 1274;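 active means inhibition above about 30%, limit read from the data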;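 further: 0% = p47phox with labelled peptide and 100% = labelled peptide alone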
# Target sequence (P14598 whole entry, looked up): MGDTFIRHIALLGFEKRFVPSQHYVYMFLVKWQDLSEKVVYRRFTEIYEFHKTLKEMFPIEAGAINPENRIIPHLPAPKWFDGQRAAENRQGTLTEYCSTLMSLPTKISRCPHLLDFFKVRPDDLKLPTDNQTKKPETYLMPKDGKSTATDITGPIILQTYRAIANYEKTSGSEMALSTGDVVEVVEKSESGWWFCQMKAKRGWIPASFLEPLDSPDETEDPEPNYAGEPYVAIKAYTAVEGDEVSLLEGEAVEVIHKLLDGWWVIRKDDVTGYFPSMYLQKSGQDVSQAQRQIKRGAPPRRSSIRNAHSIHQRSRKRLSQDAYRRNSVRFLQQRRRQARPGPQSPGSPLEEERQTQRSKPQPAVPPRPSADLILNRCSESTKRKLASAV
# HMGR II inh = E. faecalis class II HMG-CoA reductase inhibition | purified E. faecalis HMGR, NADPH absorbance 340 nm kinetic | inhibition, % at 10 µM | 190,000 tested, 0.41% active | AID 1066;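 active means inhibition above a set limit, the median over all tested compounds plus 3 SD, cut at about 9.5% in these data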;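 further: enzyme runs in reverse so mevalonate oxidation gives rising NADPH absorbance; 0% = complete reaction with DMSO and 100% = background rate lacking mevalonate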
# * = called active by the depositor; . = no result given; [ ] = remark or other dose. The list is not random: actives were taken first. Their share in the collection is about 1.9%.
SMILES,14-3-3 Bad PPI,dFosB act,p47phox inh,HMGR II inh
Cc1c(C)n(C)c2ccc(C(=O)NCCCN3CCN(c4ccc(F)cc4)CC3)cc12,.,3,.,.
CCOc1ccc(-n2c(SCc3ccc(C#N)cc3)nnc2-c2cccnc2)cc1,-3,-17,16,6
COc1ccc2cc(OC)c(C(=O)N3CCOCC3)cc2c1,-2,2,37*,1
Cc1ccc([N+](=O)[O-])cc1NC(=S)NCCc1ccccc1,.,-4,.,.
Cc1ccccc1C(=O)N=c1sccn1C,-5,5,110*,2
O=C(O)CSc1c2c(nc3cc(C(=O)N4CCOCC4)ccc13)CCCC2,82*,-8,-1,-3
Cc1[nH]n(-c2ccccc2)c(=O)c1CCOC(=O)c1cccc(C(F)(F)F)c1,-5,-12,-1,-3
O=C(c1ccc(F)cc1)N1CCN(c2ccccn2)CC1,.,8,.,.
Cc1ccc(Cl)cc1NC(=O)COC(=O)c1ccc(COc2ccc3c(C)cc(=O)oc3c2)cc1,78*,.,-12,2
COc1cc(/C=C2\SC(=S)N(NC(=O)c3cccc(O)c3)C2=O)ccc1O,.,11,.,.
COc1ccc(/C=N/Nc2nc(-c3cccnc3)nc3ccccc23)c(OC)c1,70*,-6,-26,.
O=[N+]([O-])c1ccc(N/N=C\c2cccn2-c2ccccc2)nc1,0,-8,38*,0
CCn1nnc2cc(C(=O)Nc3cccc(S(=O)(=O)N(C)C)c3)ccc21,.,-10,.,.
Cn1c(=O)[nH]c(=O)c2c1nc(SCC(=O)Nc1ccccc1)n2Cc1ccccc1,5,54*,-16,-2
Cc1ccc2nc(-c3ccc(NC(=S)NC4CC(C)(C)NC(C)(C)C4)cc3)sc2c1,93*,-65,22,-2
CCOC(=O)C1CCN(c2c(N3CCN(Cc4ccccc4)CC3)c(=O)c2=O)CC1,7,1,-7,-6
COCC1CCN(Cc2cn[nH]c2-c2cc(OC)c(OC)c(OC)c2)CC1,-7,-4,2,11*
CC(=O)N1c2c(cc(Br)cc2S(=O)(=O)N2CCN(c3ccccn3)CC2)CC1C (stereo not drawn),88*,-9,-25,-1
Cc1cccc(NC(=O)COC(=O)c2ccccn2)c1,.,-7,.,.
COc1ccc(NC(=O)C2CC(=O)n3c(nc4ccccc43)N2)cc1 (stereo not drawn),-2,34*,0,.
Cc1ccc(NC(=O)[C@H](NC(=O)[C@@H]2Cc3ccccc3CN2)c2ccccc2)c(C)c1,.,-7,.,.
CCC(CCc1ccccn1)C(=O)c1ccccc1 (stereo not drawn),.,-7,.,.
CN1CCc2nc(SCC(=O)Nc3ccc(F)cc3)c(C#N)cc2C1,3,.,37*,-1
CCOC(=O)CCn1c2nc(C)cc(C)c2c(=O)n1-c1ccccc1,.,2,34*,-1
O=C(Cc1cccc(C(F)(F)F)c1)NCC(c1ccco1)N1CCCCC1 (stereo not drawn),89*,-1,-21,-3
SMILES,14-3-3 Bad PPI,dFosB act,p47phox inh,HMGR II inh
COC(=O)c1sccc1NC(=O)Cc1ccc(OC)cc1,-5,2,-18,1
COc1ccc(CN2C(=O)c3cccnc3C2Nc2cc(Cl)ccc2OC)cc1 (stereo not drawn),96*[fluorescence artefact?],-16,-2,-2
C/C(=N\Nc1ccc(S(N)(=O)=O)cc1[N+](=O)[O-])c1ccc2c(c1)OCO2,63,-2,37*,-2
CN(/N=C/c1ccc(-c2ccc([N+](=O)[O-])cc2)o1)c1ccccc1,.,1,.,.
O=S(=O)(c1cccs1)N1CCN(CC(O)COc2cccc(Br)c2)CC1 (stereo not drawn),60,-5,3,-4
Cc1nnc(SCc2ccccc2C#N)n1-c1ccccc1,6,5,-13,-4
Fc1ccc(Br)cc1SCCc1ccncc1,.,6,.,.
C/C(=N\NC(=O)c1cccnc1)c1ccc(C)c([N+](=O)[O-])c1,-6,-5,2,2
Cc1c(Br)cc(C(=O)O)c(C)c1C,12,-1,-3,-8
COC(=O)C1=C(C)N(C)C(C)=C(C(=O)OC)C1c1ccc(C(=O)OC)cc1,0,-6,-10,-3
C/C(=N\NC(=O)CSc1nc2ccccc2o1)c1ccc(O)cc1,-21,-4,0,-3
O=C(Cc1ccc(F)cc1)N(c1ccc(F)cc1)C1C=CS(=O)(=O)C1 (stereo not drawn),10,-14,35*,1
CCCC(=O)Nc1ccc(C(=O)Nc2nc(CC(=O)OCC)cs2)cc1,1,-5,-8,-6
CN(C)S(=O)(=O)c1ccc(Cl)c(NC(=O)COc2ccccc2[N+](=O)[O-])c1,-3,-3,-3,1
O=C(CN1C(=O)C2CC=CCC2C1=O)Nc1nnc(SCc2ccc(Cl)cc2)s1 (stereo not drawn),-11,-9,-19,-3
Cc1cc(-c2ccccc2)nc(N/N=C/c2ccccc2)n1,.,-7,.,.
COc1cc(CN2CCC(C(=O)NC3CCCC3)CC2)cc(Br)c1O,30,-3,-16,-2
CN(Cc1ccccc1)CC(O)COc1ccc(CNCCc2ccncc2)cc1 (stereo not drawn),86*,-3,-2,-4
CCc1cc2ccccc2nc1SCC(=O)Nc1cc(C)on1,17,-5,4,-4
O=C1C2C3C=CC(C3)C2C(=O)N1CCCCN1C(=O)C2C3C=CC(C3)C2C1=O (stereo not drawn),73*,3,-2,-3
COC(=O)C(CC(=O)c1ccc(Cl)cc1)c1ccc(C(C)C)cc1 (stereo not drawn),.,2,32*,3
Cc1nnc(SCc2ccccc2Cl)n1CC1CCCO1 (stereo not drawn),9,3,3,16*
Cc1cccc(C(=O)Nc2ccc3c(c2)C(=O)NC3=O)c1,.,2,.,.
N#Cc1ccc(N/N=C/c2cn(-c3ccccc3)nc2-c2ccccc2)c([N+](=O)[O-])c1,8,6,51*,1
CCn1c2ccccc2c2cc(NC(=O)CSc3nnc(-c4ccccc4OC)n3N)ccc21,-3,0,-32,-5
SMILES,14-3-3 Bad PPI,dFosB act,p47phox inh,HMGR II inh
CN1CCN(Cc2cccc(Oc3ccccc3)c2)CC1,70*,-4,0,-4
Cc1nnc(SCc2ccccc2)n1CC1CCCO1 (stereo not drawn),-2,-4,-6,-4
C#CCOCCOCCOCCNc1nc(N2CCN(C(=O)Cn3cc(CCCN=C(N)N)nn3)CC2)nc(N2CCN(C(=O)[C@H]([C@@H](C)CC)n3cc(CCCN=C(N)N)nn3)CC2)n1,86*,.,13,3
CN1CCN(CCCNC(=O)c2ccc(/C=C3\Sc4ccccc4N(Cc4ccccc4F)C3=O)cc2)CC1,86*,-21,86*,-3
CCN(CC)CCN(C)Cc1ccc(Br)cc1,76*,-5,0,-6
COc1ccc(N2CCN(C3=CC(=O)N(c4cccc(Cl)c4)C3=O)CC2)cc1,-11,6,0,7
COc1ccccc1NCC(=O)c1ccc(Cl)cc1,.,-9,.,.
Cc1ccc(NC(=O)CN2C(=O)NC3(CCCc4ccccc43)C2=O)cc1S(=O)(=O)N1CCOCC1 (stereo not drawn),-9,-8,40*,-8
CC1(C)CCN(Cc2ccccc2)C1CC#N (stereo not drawn),71*,-1,-1,-8
